Some test systems named below: NCI-H23 lung; NCI-H226 lung; NCI-H322M lung; HOP-62 NSCLC; NCI-H460 lung; HOP-92 NSCLC; NCI-H522 lung; A549/ATCC NSCLC; 786-0 renal; COLO 205 colon.
Common to all, as to test: NCI-60 one-dose screen, 48 h (100 = growth as untreated, 0 = no growth, -100 = all killed)
Common to all, as to details: 10 µM unless noted

The panel holds about 83,000 compounds, 20% with a hit somewhere; the sample as a whole holds those more often.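 48-hour exposure, single concentration, 96-well plates; percent growth endpoint where 0 means no net growth. Active: below 10.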 Values without a mark were called inactive. Activity calls are given as the source filed them.

Consider `Cc1nn(-c2ccccc2)c(Oc2ccc(Cl)cc2)c1/C=N\N=c1/sc2ccccc2n1C`, for which the growth in the experiment with NCI-H23 lung was 88.9%; in the experiment on NCI-H226 lung, 84.3%; in the experiment on NCI-H322M lung, 83.8%; with HOP-62 NSCLC, 86.7%; with NCI-H460 lung it was 85%; with HOP-92 NSCLC, 71.9%. Further, the growth with NCI-H522 lung is 68%; with A549/ATCC NSCLC, 86.1%; in the experiment with 786-0 renal it was 96.3%; in the experiment with COLO 205 colon it was 93%.

For `N#Cc1c(N2CCNCC2)nc2sc3cc(Cl)c(Cl)cc3n2c1=N`, the growth is 96.9% in the experiment on NCI-H23 lung; 95.2% with NCI-H226 lung; 107% in the experiment with NCI-H322M lung; 98.7% in the experiment on HOP-62 NSCLC; 97.8% in the experiment with NCI-H460 lung; 93.6% with HOP-92 NSCLC. In addition, the growth was 67.3% with NCI-H522 lung, 108% with A549/ATCC NSCLC, 105% in the experiment with 786-0 renal and 132% in the experiment on COLO 205 colon.

For the molecule `O=C(Nc1ccccc1-c1nc2ccccc2c(=O)[nH]1)c1cc2ccccc2[nH]1`, the growth in the experiment with NCI-H23 lung is 82.4%; with NCI-H226 lung, 72.2%; in the experiment on NCI-H322M lung, 84.2%; in the experiment on HOP-62 NSCLC it was 71.6%; in the experiment with NCI-H460 lung, 93.2%; in the experiment with HOP-92 NSCLC, 68.7%. Besides, the growth with NCI-H522 lung is 78.8%; with A549/ATCC NSCLC it was 87.6%; in the experiment on 786-0 renal, 98.1%; in the experiment with COLO 205 colon it was 103%.

On to `CC(=O)OC[C@H]1OC(Sc2sc(C(=O)c3ccc(Br)cc3)c(N)c2-c2nc3ccccc3s2)[C@H](OC(C)=O)[C@@H](OC(C)=O)[C@@H]1OC(C)=O` (stereo not given in full), for which the growth with NCI-H23 lung is 23.8%; with NCI-H226 lung it was 28.1%; with NCI-H322M lung, 83.5%; in the experiment on HOP-62 NSCLC it was 63.8%; with NCI-H460 lung, 44.3%; in the experiment with HOP-92 NSCLC, 81.7%. Further, the growth is 63.8% with NCI-H522 lung, 71.5% in the experiment with A549/ATCC NSCLC, 62.7% with 786-0 renal and 85% in the experiment on COLO 205 colon.

Turning to `COc1ccc(-c2cc(-c3ccc(Nc4nc(Nc5ccc(Cl)cc5)nc(Nc5ccc(Cl)cc5)n4)cc3)nc(N)c2C#N)cc1`, the growth was 30% with NCI-H23 lung; 9.85% (active) in the experiment on NCI-H226 lung; 113% in the experiment on NCI-H322M lung; 86.8% in the experiment on HOP-62 NSCLC; 57.6% with NCI-H460 lung; -53.8% (active) with HOP-92 NSCLC. The growth with NCI-H522 lung is 83.4%; in the experiment on A549/ATCC NSCLC, 37%; with 786-0 renal it was 41.6%; in the experiment on COLO 205 colon it was 5.26% (active).

Turning to `COc1cc(C2CC(c3ccc(Nc4ccnc5cc(Cl)ccc45)cc3)=NN2C=O)cc(OC)c1OC` (stereo not given), the growth in the experiment with NCI-H23 lung was 89.2%; with NCI-H226 lung, 102%; in the experiment with NCI-H322M lung, 107%; with HOP-62 NSCLC, 84.4%; in the experiment on NCI-H460 lung, 57.2%; with HOP-92 NSCLC, -3.68% (active). Also, the growth in the experiment on NCI-H522 lung is 71.7%; with A549/ATCC NSCLC it was 72.4%; in the experiment on 786-0 renal, 63.8%; in the experiment with COLO 205 colon it was 95.6%.

Consider `CCN(CCNc1ccc(C)c2sc3ccccc3c(=O)c12)CC(C)(C)O`, for which the growth in the experiment on NCI-H23 lung was 86.7%; in the experiment with NCI-H226 lung it was 96.7%; with NCI-H322M lung, 90.4%; in the experiment on HOP-62 NSCLC, 82.8%; in the experiment with NCI-H460 lung it was 30.3%; in the experiment with HOP-92 NSCLC, 50.9%. The growth in the experiment on NCI-H522 lung was 74.2%; in the experiment with A549/ATCC NSCLC, 40.8%; in the experiment with 786-0 renal it was 70.4%; in the experiment on COLO 205 colon, 67.8%.

For the molecule `O=C(N/N=C/c1ccncc1)c1ccc(C(F)(F)F)nc1Nc1cccc(C(F)(F)F)c1`, the growth was 21.4% in the experiment on NCI-H23 lung; 23.7% in the experiment with NCI-H226 lung; 8.36% (active) in the experiment with NCI-H322M lung; 13.3% with HOP-62 NSCLC; 14.3% in the experiment on NCI-H460 lung; 3.81% (active) in the experiment on HOP-92 NSCLC. In addition, the growth with NCI-H522 lung was -9.51% (active); with A549/ATCC NSCLC, 16.1%; in the experiment on 786-0 renal it was -27.9% (active); with COLO 205 colon it was -3.93% (active).

On to `CC1OC(O[C@H]2/C=C/C=C/C=C/C=C/C=C/C=C/C=C/[C@H](C)[C@@H](O)[C@@H](C)[C@H](C)OC(=O)CC(O)CC(O)CCC(O)C(O)CC(O)C[C@]3(O)C[C@H](O)C(C(=O)O)C(C2)O3)C(O)[C@H](N)C1O` (stereo not given in full), for which the growth was -29.7% (active) in the experiment with NCI-H23 lung; -9.69% (active) with NCI-H226 lung; 20% in the experiment on NCI-H322M lung; -82.5% (active) in the experiment with HOP-62 NSCLC; -55.5% (active) in the experiment on NCI-H460 lung; 18.6% in the experiment on HOP-92 NSCLC. The growth in the experiment with NCI-H522 lung is 16.2%; with A549/ATCC NSCLC, -89.9% (active); in the experiment on 786-0 renal, -80% (active); in the experiment on COLO 205 colon, 38.5%.

Take `O=C(c1ccc(Nc2nccc(NCCCCNc3ccnc4cc(Cl)ccc34)n2)cc1)N1CCCCC1`: the growth with NCI-H23 lung was 45.3%; in the experiment with NCI-H226 lung it was 91.3%; in the experiment on NCI-H322M lung it was 51.3%; in the experiment on HOP-62 NSCLC, 69.7%; in the experiment with NCI-H460 lung, 12.9%; with HOP-92 NSCLC it was 59.2%. Further, the growth was 33.2% in the experiment with NCI-H522 lung, 25.8% in the experiment with A549/ATCC NSCLC, 0.767% (active) with 786-0 renal and -58.6% (active) in the experiment on COLO 205 colon.

For the molecule `COC(=O)/C=C1\S/C(=N\NS(=O)(=O)c2ccc(C)cc2)N(c2ccccc2)C1=O`, the growth is 102% with NCI-H23 lung; 97.8% in the experiment on NCI-H226 lung; 99.6% with NCI-H322M lung; 99.4% with HOP-62 NSCLC; 104% with NCI-H460 lung; 91.4% with HOP-92 NSCLC. The growth is 91.9% in the experiment on NCI-H522 lung, 98.6% in the experiment with A549/ATCC NSCLC, 108% in the experiment on 786-0 renal and 121% in the experiment with COLO 205 colon.

Turning to `COc1ccc2[nH]c(O)c(/C=c3/cc4c(c(-c5cc(OC)c(OC)c(OC)c5)n3)=Nc3ccccc3-4)c2c1`, the growth in the experiment with NCI-H23 lung was 50.7%; in the experiment on NCI-H226 lung, 67.1%; with NCI-H322M lung, 92.6%; in the experiment with HOP-62 NSCLC it was 86.2%; in the experiment with NCI-H460 lung, 71.6%; in the experiment on HOP-92 NSCLC, 39.8%. For the same molecule, the growth in the experiment on NCI-H522 lung was 50.4%; in the experiment on A549/ATCC NSCLC it was 72.5%; with 786-0 renal, 67.1%; with COLO 205 colon, 59.4%.

On to `CS(=O)c1cccc(-c2ccc3nc(N)n(-c4ccc(C(F)(F)F)cc4)c(=O)c3c2)c1` (stereo not given), for which the growth with NCI-H23 lung is 102%; in the experiment with NCI-H226 lung it was 90.9%; with NCI-H322M lung it was 103%; in the experiment with HOP-62 NSCLC, 98%; in the experiment with NCI-H460 lung, 102%; with HOP-92 NSCLC it was 66.1%. The growth in the experiment on NCI-H522 lung is 80.8%; with A549/ATCC NSCLC, 93.4%; with 786-0 renal it was 97.1%; with COLO 205 colon, 105%.

The values above are taken from PubChem BioAssay (NCI).
